Laboratory results reported in article PMC11006913.
Numbering of substitutions follows the chain as printed.

Key:
Assay in all cases: PBM; 200 nM protein, PBS
Settings in all cases: dsDNA, one strand shown
HESX1 [1] = biological target: HESX1 (Homo sapiens, UniProt Q9UBX0 95-180, R165K)
HESX1 [2] = biological target: HESX1 (Homo sapiens, UniProt Q9UBX0 95-180)
HESX1 [3] = biological target: HESX1 (Homo sapiens, UniProt Q9UBX0 95-180, R109Q)
HESX1 [4] = biological target: HESX1 (Homo sapiens, UniProt Q9UBX0 95-180, F115L)
HESX1 (Homo sapiens, UniProt Q9UBX0 95-180, F115L), sequence (Q9UBX0 95-180 F115L): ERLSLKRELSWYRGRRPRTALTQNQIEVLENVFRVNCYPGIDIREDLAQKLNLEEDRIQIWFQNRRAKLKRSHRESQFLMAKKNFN

HESX1 [5] = biological target: HESX1 (Homo sapiens, UniProt Q9UBX0 95-180, P111T)
HESX1 (Homo sapiens, UniProt Q9UBX0 95-180, P111T), sequence (Q9UBX0 95-180 P111T): as the sequence (Q9UBX0 95-180 F115L) above, with P17T, L21F counted along it

HOXB4 [6] = biological target: HOXB4 (Homo sapiens, UniProt P17483 148-234)
HOXB4 (Homo sapiens, UniProt P17483 148-234), sequence (P17483 148-234): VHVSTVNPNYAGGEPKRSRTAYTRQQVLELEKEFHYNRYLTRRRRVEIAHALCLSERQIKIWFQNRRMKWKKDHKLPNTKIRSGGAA

SHOX [7] = biological target: SHOX (Homo sapiens, UniProt O15266 103-189)
SHOX (Homo sapiens, UniProt O15266 103-189), sequence (O15266 103-189): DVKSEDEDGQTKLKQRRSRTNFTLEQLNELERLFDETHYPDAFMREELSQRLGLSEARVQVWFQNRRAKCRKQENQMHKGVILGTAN

HOXB9 = HOXB9 (Homo sapiens, UniProt P17482 171-250, T197M)
HOXB9, sequence (P17482 171-250 T197M): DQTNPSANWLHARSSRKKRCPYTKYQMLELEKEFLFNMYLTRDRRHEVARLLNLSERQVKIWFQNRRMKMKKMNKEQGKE

ALX4 [8] = biological target: ALX4 (Homo sapiens, UniProt Q9H161 200-286)
ALX4 (Homo sapiens, UniProt Q9H161 200-286), sequence (Q9H161 200-286): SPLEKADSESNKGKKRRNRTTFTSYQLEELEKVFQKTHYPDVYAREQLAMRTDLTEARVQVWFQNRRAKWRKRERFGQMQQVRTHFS

PAX4 [9] = biological target: T1, PAX4 (Homo sapiens, UniProt O43316 9-242, R200K)
T1 sequence: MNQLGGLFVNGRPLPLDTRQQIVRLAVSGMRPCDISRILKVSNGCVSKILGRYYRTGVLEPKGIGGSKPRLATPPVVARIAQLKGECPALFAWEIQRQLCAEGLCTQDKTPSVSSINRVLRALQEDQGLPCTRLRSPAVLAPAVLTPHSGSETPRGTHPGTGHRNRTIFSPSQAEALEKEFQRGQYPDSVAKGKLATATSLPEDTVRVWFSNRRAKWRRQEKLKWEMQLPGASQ

PRRX1 [10] = biological target: PRRX1 (Homo sapiens, UniProt P54821 80-166, F113S)
PRRX1 (Homo sapiens, UniProt P54821 80-166, F113S), sequence (P54821 80-166 F113S): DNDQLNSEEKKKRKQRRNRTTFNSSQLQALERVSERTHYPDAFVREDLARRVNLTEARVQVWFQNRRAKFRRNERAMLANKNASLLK

PAX4 [11] = biological target: T2, PAX4 (Homo sapiens, UniProt O43316 9-242)
T2 sequence: T1 sequence with K192R

ALX4 [12] = biological target: ALX4 (Homo sapiens, UniProt Q9H161 200-286, Q225E)
ALX4 (Homo sapiens, UniProt Q9H161 200-286, Q225E), sequence (Q9H161 200-286 Q225E): as the sequence (Q9H161 200-286) above, with Q26E counted along it

HOXB4 [13] = biological target: HOXB4 (Homo sapiens, UniProt P17483 148-234, V174I)
HOXB4 (Homo sapiens, UniProt P17483 148-234, V174I), sequence (P17483 148-234 V174I): as the sequence (P17483 148-234) above, with V27I counted along it

ALX1 [14] = biological target: ALX1 (Homo sapiens, UniProt Q15699 118-204, L144V)
ALX1 (Homo sapiens, UniProt Q15699 118-204, L144V), sequence (Q15699 118-204 L144V): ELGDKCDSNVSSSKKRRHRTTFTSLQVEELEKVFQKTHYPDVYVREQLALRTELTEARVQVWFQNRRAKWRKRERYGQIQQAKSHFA

ALX3 [15] = biological target: ALX3 (Homo sapiens, UniProt O95076 139-225, N203Q)
ALX3 (Homo sapiens, UniProt O95076 139-225, N203Q), sequence (O95076 139-225 N203Q): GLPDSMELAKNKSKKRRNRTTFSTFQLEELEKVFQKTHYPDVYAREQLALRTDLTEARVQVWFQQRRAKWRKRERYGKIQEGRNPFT

PAX4 [16] = biological target: T3, PAX4 (Homo sapiens, UniProt O43316 9-242, R200Q)
T3 sequence: T1 sequence with K192Q

SHOX [17] = biological target: SHOX (Homo sapiens, UniProt O15266 103-189, R173C)
SHOX (Homo sapiens, UniProt O15266 103-189, R173C), sequence (O15266 103-189 R173C): as the sequence (O15266 103-189) above, with R71C counted along it

ALX1 [18] = biological target: ALX1 (Homo sapiens, UniProt Q15699 118-204, L144R)
ALX1 (Homo sapiens, UniProt Q15699 118-204, L144R), sequence (Q15699 118-204 L144R): as the sequence (Q15699 118-204 L144V) above, with V27R counted along it

PAX4 [19] = biological target: T4, PAX4 (Homo sapiens, UniProt O43316 9-242, F177V)
T4 sequence: T1 sequence with F169V, K192R

ALX3 [20] = biological target: ALX3 (Homo sapiens, UniProt O95076 139-225)
ALX3 (Homo sapiens, UniProt O95076 139-225), sequence (O95076 139-225): as the sequence (O95076 139-225 N203Q) above, with Q65N counted along it

PAX4 [21] = biological target: T5, PAX4 (Homo sapiens, UniProt O43316 9-242, F177Y)
T5 sequence: T1 sequence with F169Y, K192R

PROP1 [22] = biological target: PROP1 (Homo sapiens, UniProt O75360 56-141)
PROP1 (Homo sapiens, UniProt O75360 56-141), sequence (O75360 56-141): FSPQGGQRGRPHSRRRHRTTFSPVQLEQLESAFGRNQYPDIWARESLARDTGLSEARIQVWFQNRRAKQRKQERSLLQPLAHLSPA

PROP1 [23] = biological target: PROP1 (Homo sapiens, UniProt O75360 56-141, R99H)
PROP1 (Homo sapiens, UniProt O75360 56-141, R99H), sequence (O75360 56-141 R99H): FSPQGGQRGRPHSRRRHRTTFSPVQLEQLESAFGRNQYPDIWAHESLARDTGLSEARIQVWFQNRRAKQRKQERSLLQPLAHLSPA

VAX1 [24] = biological target: VAX1 (Homo sapiens, UniProt Q5SQQ9 86-172)
VAX1 (Homo sapiens, UniProt Q5SQQ9 86-172), sequence (Q5SQQ9 86-172): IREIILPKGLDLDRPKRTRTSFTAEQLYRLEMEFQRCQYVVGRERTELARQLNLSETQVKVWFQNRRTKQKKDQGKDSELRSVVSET

ALX3 [25] = biological target: ALX3 (Homo sapiens, UniProt O95076 139-225, L168Q)
ALX3 (Homo sapiens, UniProt O95076 139-225, L168Q), sequence (O95076 139-225 L168Q): as the sequence (O95076 139-225 N203Q) above, with L30Q, Q65N counted along it

ALX3 [26] = biological target: ALX3 (Homo sapiens, UniProt O95076 139-225, L168V)
ALX3 (Homo sapiens, UniProt O95076 139-225, L168V), sequence (O95076 139-225 L168V): as the sequence (O95076 139-225 N203Q) above, with L30V, Q65N counted along it

PROP1 [27] = biological target: PROP1 (Homo sapiens, UniProt O75360 56-141, F88S)
PROP1 (Homo sapiens, UniProt O75360 56-141, F88S), sequence (O75360 56-141 F88S): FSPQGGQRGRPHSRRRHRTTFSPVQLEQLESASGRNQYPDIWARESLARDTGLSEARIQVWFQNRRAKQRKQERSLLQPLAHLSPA

VAX1 [28] = biological target: VAX1 (Homo sapiens, UniProt Q5SQQ9 86-172, T142I)
VAX1 (Homo sapiens, UniProt Q5SQQ9 86-172, T142I), sequence (Q5SQQ9 86-172 T142I): as the sequence (Q5SQQ9 86-172) above, with T57I counted along it

PAX4 [29] = biological target: T6, PAX4 (Homo sapiens, UniProt O43316 9-242, R227W)
T6 sequence: T1 sequence with K192R, R219W

ALX1 [30] = biological target: ALX1 (Homo sapiens, UniProt Q15699 118-204)
ALX1 (Homo sapiens, UniProt Q15699 118-204), sequence (Q15699 118-204): as the sequence (Q15699 118-204 L144V) above, with V27L counted along it

ALX3 [31] = biological target: ALX3 (Homo sapiens, UniProt O95076 139-225, N203S)
ALX3 (Homo sapiens, UniProt O95076 139-225, N203S), sequence (O95076 139-225 N203S): as the sequence (O95076 139-225 N203Q) above, with Q65S counted along it

PRRX1 [32] = biological target: PRRX1 (Homo sapiens, UniProt P54821 80-166)
PRRX1 (Homo sapiens, UniProt P54821 80-166), sequence (P54821 80-166): as the sequence (P54821 80-166 F113S) above, with S34F counted along it

VAX1 [33] = biological target: VAX1 (Homo sapiens, UniProt Q5SQQ9 86-172, K157R)
VAX1 (Homo sapiens, UniProt Q5SQQ9 86-172, K157R), sequence (Q5SQQ9 86-172 K157R): as the sequence (Q5SQQ9 86-172) above, with K72R counted along it

HESX1 (Homo sapiens, UniProt Q9UBX0 95-180, R165K), sequence (Q9UBX0 95-180 R165K): as the sequence (Q9UBX0 95-180 F115L) above, with L21F, R71K counted along it
HESX1 (Homo sapiens, UniProt Q9UBX0 95-180), sequence (Q9UBX0 95-180): as the sequence (Q9UBX0 95-180 F115L) above, with L21F counted along it
HESX1 (Homo sapiens, UniProt Q9UBX0 95-180, R109Q), sequence (Q9UBX0 95-180 R109Q): as the sequence (Q9UBX0 95-180 F115L) above, with R15Q, L21F counted along it

In the case of CAAATGGG, the binding signal (HESX1 [1]) is reported as 7.28 upbm affinity estimate (log intensity, higher = more binding, comparable within an allelic series), the binding signal (HESX1 [2]) is reported as 7.38 upbm affinity estimate (log intensity, higher = more binding, comparable within an allelic series) and the binding signal (HESX1 [3]) is reported as 6.88 upbm affinity estimate (log intensity, higher = more binding, comparable within an allelic series). For the same sequence, the binding signal (HESX1 [4]) was 6.73 upbm affinity estimate (log intensity, higher = more binding, comparable within an allelic series).

TATTGCCA was tested, and the binding signal (HESX1 [1]) was 7.79 upbm affinity estimate (log intensity, higher = more binding, comparable within an allelic series), the binding signal (HESX1 [2]) was 7.9 upbm affinity estimate (log intensity, higher = more binding, comparable within an allelic series) and the binding signal (HESX1 [5]) was 7.47 upbm affinity estimate (log intensity, higher = more binding, comparable within an allelic series).

With TAAATTAA the binding signal (HOXB4 [6]) was 12.9 upbm affinity estimate (log intensity, higher = more binding, comparable within an allelic series), the binding signal (SHOX [7]) was 11.8 upbm affinity estimate (log intensity, higher = more binding, comparable within an allelic series) and the binding signal (HOXB9) was 9.99 upbm affinity estimate (log intensity, higher = more binding, comparable within an allelic series). The binding signal (ALX4 [8]) was 13.9 upbm affinity estimate (log intensity, higher = more binding, comparable within an allelic series), the binding signal (PAX4 [9]) was 11.8 upbm affinity estimate (log intensity, higher = more binding, comparable within an allelic series) and the binding signal (PRRX1 [10]) was 11.2 upbm affinity estimate (log intensity, higher = more binding, comparable within an allelic series). The binding signal (PAX4 [11]) was 12.3 upbm affinity estimate (log intensity, higher = more binding, comparable within an allelic series), the binding signal (ALX4 [12]) was 13.1 upbm affinity estimate (log intensity, higher = more binding, comparable within an allelic series) and the binding signal (HOXB4 [13]) was 13.6 upbm affinity estimate (log intensity, higher = more binding, comparable within an allelic series). For the same sequence, the binding signal (ALX1 [14]) was 11.8 upbm affinity estimate (log intensity, higher = more binding, comparable within an allelic series), the binding signal (ALX3 [15]) was 8.53 upbm affinity estimate (log intensity, higher = more binding, comparable within an allelic series) and the binding signal (PAX4 [16]) was 12 upbm affinity estimate (log intensity, higher = more binding, comparable within an allelic series). The binding signal (SHOX [17]) was 9.24 upbm affinity estimate (log intensity, higher = more binding, comparable within an allelic series), the binding signal (ALX1 [18]) was 11.5 upbm affinity estimate (log intensity, higher = more binding, comparable within an allelic series) and the binding signal (PAX4 [19]) was 10.6 upbm affinity estimate (log intensity, higher = more binding, comparable within an allelic series). The binding signal (ALX3 [20]) was 12.4 upbm affinity estimate (log intensity, higher = more binding, comparable within an allelic series), the binding signal (PAX4 [21]) was 11 upbm affinity estimate (log intensity, higher = more binding, comparable within an allelic series) and the binding signal (PROP1 [22]) was 11.2 upbm affinity estimate (log intensity, higher = more binding, comparable within an allelic series). The binding signal (PROP1 [23]) was 11 upbm affinity estimate (log intensity, higher = more binding, comparable within an allelic series), the binding signal (VAX1 [24]) was 12.6 upbm affinity estimate (log intensity, higher = more binding, comparable within an allelic series) and the binding signal (ALX3 [25]) was 10.4 upbm affinity estimate (log intensity, higher = more binding, comparable within an allelic series). The binding signal (HESX1 [5]) was 10.1 upbm affinity estimate (log intensity, higher = more binding, comparable within an allelic series), the binding signal (ALX3 [26]) was 9.89 upbm affinity estimate (log intensity, higher = more binding, comparable within an allelic series) and the binding signal (PROP1 [27]) was 7.74 upbm affinity estimate (log intensity, higher = more binding, comparable within an allelic series). For the same sequence, the binding signal (VAX1 [28]) was 12.4 upbm affinity estimate (log intensity, higher = more binding, comparable within an allelic series), the binding signal (PAX4 [29]) was 11 upbm affinity estimate (log intensity, higher = more binding, comparable within an allelic series) and the binding signal (ALX1 [30]) was 12.4 upbm affinity estimate (log intensity, higher = more binding, comparable within an allelic series). For the same sequence, the binding signal (ALX3 [31]) was 8.68 upbm affinity estimate (log intensity, higher = more binding, comparable within an allelic series), the binding signal (PRRX1 [32]) was 13.4 upbm affinity estimate (log intensity, higher = more binding, comparable within an allelic series) and the binding signal (VAX1 [33]) was 12.4 upbm affinity estimate (log intensity, higher = more binding, comparable within an allelic series).
